Key:
[1] = target: Sphingosine kinase 1 (Homo sapiens) (UniProt Q9NYA1); conditions: at 1 µM;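 further: mean SPHK1 inhibition value reported from the GSK PKIS kinase panel screen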
[2] = target: T1, Sphingosine kinase 2 (Homo sapiens) (UniProt Q9NRA0); conditions: at 0.1 µM
T1 sequence (whole entry): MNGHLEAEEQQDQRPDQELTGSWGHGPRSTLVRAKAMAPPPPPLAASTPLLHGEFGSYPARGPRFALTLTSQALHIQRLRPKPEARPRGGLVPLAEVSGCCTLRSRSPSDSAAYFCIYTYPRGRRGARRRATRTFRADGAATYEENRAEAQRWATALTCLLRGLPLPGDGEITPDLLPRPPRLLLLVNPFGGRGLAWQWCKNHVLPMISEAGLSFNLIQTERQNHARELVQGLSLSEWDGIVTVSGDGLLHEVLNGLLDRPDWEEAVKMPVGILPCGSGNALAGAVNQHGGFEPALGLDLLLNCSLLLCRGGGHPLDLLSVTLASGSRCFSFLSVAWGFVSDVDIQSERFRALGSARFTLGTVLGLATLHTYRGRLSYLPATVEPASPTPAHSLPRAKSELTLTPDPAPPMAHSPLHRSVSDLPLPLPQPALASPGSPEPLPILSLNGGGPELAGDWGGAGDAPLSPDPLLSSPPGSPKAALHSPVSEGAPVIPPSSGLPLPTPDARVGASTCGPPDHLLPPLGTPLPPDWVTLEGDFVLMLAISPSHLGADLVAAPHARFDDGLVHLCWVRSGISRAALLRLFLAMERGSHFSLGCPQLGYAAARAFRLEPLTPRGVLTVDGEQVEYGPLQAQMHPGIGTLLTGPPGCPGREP

[3] = target: T1, Sphingosine kinase 2 (Homo sapiens); conditions: at 1 µM
[4] = target: Casein kinase II subunit alpha (Homo sapiens) (UniProt P68400); conditions: at 0.1 µM
[5] = target: Casein kinase II subunit alpha (Homo sapiens) (UniProt P68400); conditions: at 1 µM
[6] = target: T2, Inhibitor of nuclear factor kappa-B kinase subunit alpha (Homo sapiens) (UniProt O15111); conditions: at 0.1 µM
T2 sequence (whole entry): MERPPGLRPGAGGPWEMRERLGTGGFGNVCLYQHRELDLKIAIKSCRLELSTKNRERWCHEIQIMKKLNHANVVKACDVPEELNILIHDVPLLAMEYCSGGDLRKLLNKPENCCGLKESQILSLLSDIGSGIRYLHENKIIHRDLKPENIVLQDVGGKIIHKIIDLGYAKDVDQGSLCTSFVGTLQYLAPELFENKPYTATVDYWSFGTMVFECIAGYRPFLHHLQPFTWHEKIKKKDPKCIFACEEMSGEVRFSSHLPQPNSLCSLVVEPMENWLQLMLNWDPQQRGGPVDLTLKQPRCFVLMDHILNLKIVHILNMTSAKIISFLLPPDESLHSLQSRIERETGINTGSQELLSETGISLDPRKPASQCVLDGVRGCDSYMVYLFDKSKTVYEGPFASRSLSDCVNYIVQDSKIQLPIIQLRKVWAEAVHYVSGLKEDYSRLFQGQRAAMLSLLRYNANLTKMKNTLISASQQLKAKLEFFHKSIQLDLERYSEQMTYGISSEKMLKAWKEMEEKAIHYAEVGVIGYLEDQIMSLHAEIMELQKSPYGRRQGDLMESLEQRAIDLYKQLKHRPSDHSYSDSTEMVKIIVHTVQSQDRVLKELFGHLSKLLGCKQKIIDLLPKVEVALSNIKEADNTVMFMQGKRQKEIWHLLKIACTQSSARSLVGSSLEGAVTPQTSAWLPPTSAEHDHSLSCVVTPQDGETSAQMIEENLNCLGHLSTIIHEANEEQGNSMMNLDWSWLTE

[7] = target: T2, Inhibitor of nuclear factor kappa-B kinase subunit alpha (Homo sapiens); conditions: at 1 µM
[8] = target: T3, Inhibitor of nuclear factor kappa-B kinase subunit beta (Homo sapiens) (UniProt O14920); conditions: at 0.1 µM
T3 sequence (whole entry): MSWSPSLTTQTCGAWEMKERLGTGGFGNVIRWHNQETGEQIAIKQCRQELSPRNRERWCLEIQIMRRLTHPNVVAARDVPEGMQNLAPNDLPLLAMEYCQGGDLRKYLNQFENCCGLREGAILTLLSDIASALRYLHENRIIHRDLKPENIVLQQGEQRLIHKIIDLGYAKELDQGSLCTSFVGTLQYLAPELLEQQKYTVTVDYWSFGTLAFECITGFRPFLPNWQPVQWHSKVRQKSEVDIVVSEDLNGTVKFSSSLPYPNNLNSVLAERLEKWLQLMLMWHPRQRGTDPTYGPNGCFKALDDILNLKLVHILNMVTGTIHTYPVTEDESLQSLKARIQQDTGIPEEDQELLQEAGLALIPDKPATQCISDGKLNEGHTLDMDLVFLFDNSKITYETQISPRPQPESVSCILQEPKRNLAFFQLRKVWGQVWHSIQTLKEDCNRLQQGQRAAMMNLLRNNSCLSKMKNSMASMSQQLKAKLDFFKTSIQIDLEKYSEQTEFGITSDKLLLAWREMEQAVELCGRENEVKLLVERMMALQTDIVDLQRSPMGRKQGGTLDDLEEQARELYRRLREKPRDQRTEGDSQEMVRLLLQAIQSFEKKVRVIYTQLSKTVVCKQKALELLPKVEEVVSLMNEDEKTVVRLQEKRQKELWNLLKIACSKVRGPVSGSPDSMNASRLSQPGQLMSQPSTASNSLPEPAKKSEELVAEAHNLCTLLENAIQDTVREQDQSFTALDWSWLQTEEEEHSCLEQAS

[9] = target: T3, Inhibitor of nuclear factor kappa-B kinase subunit beta (Homo sapiens); conditions: at 1 µM
[10] = target: T4, Inhibitor of nuclear factor kappa-B kinase subunit epsilon (Homo sapiens) (UniProt Q14164); conditions: at 0.1 µM
T4 sequence (whole entry): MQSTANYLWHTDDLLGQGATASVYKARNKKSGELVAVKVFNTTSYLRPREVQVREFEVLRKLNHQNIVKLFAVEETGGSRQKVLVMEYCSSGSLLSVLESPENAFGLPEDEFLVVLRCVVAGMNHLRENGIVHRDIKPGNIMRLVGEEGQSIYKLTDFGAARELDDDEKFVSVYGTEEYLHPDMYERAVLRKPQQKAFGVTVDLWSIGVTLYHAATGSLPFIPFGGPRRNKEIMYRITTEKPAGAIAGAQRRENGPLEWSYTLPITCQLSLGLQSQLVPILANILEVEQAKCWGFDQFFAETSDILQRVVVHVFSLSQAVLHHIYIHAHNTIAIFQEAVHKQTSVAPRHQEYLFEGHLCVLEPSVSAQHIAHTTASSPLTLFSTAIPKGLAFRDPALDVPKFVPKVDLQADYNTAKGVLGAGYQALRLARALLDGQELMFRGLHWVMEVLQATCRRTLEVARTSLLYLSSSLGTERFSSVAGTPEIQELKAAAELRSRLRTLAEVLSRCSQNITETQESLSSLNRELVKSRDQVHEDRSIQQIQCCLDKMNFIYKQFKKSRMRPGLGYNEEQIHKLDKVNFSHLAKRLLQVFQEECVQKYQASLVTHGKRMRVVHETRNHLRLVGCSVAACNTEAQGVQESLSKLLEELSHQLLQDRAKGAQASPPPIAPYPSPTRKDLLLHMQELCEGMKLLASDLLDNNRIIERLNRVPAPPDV

[11] = target: T4, Inhibitor of nuclear factor kappa-B kinase subunit epsilon (Homo sapiens); conditions: at 1 µM
[12] = target: T5, Serine/threonine-protein kinase Nek1 (Homo sapiens) (UniProt Q96PY6); conditions: at 0.1 µM
T5 sequence (whole entry): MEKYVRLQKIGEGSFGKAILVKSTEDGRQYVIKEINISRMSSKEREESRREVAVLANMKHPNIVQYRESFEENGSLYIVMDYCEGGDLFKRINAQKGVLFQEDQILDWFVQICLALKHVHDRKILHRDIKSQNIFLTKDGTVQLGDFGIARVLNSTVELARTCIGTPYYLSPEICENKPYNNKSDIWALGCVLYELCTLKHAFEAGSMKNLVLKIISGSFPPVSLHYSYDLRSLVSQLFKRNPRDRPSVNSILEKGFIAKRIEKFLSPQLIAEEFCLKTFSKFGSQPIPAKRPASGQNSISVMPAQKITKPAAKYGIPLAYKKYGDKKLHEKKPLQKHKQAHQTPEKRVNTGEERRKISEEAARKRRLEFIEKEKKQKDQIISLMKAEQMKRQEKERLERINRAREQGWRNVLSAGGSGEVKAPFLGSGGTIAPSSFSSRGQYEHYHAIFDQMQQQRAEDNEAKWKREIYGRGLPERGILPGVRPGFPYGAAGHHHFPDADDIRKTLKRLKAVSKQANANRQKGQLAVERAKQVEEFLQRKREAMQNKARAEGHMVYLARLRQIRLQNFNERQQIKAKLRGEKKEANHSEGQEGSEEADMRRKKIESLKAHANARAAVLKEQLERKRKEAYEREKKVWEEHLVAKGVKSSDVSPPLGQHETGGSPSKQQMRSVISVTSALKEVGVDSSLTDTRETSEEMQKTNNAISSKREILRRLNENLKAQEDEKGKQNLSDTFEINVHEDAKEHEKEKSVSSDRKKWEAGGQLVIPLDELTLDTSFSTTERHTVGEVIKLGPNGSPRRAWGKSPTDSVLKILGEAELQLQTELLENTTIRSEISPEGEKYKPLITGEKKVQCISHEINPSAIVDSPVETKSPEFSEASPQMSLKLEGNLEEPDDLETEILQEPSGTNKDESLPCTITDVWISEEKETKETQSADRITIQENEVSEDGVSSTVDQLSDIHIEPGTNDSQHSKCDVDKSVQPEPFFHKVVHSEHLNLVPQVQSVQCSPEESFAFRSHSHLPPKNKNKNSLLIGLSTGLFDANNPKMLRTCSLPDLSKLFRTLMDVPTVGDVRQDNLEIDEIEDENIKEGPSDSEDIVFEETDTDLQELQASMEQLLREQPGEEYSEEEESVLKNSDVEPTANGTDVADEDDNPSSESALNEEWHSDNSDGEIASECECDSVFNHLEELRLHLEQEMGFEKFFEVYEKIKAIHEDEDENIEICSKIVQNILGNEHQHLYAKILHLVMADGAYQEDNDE

[13] = target: T5, Serine/threonine-protein kinase Nek1 (Homo sapiens); conditions: at 1 µM
[14] = target: T6, Serine/threonine-protein kinase Nek2 (Homo sapiens) (UniProt P51955); conditions: at 0.1 µM
T6 sequence (whole entry): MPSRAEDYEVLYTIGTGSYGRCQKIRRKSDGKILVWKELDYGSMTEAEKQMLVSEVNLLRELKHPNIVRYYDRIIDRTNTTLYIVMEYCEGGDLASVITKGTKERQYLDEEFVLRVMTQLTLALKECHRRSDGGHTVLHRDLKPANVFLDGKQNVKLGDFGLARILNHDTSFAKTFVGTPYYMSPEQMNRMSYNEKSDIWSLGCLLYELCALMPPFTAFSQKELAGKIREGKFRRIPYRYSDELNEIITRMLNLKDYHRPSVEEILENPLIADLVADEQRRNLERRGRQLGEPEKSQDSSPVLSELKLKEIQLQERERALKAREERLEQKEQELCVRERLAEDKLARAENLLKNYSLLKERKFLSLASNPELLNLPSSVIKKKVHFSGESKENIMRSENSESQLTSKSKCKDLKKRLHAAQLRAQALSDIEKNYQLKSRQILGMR

[15] = target: T6, Serine/threonine-protein kinase Nek2 (Homo sapiens); conditions: at 1 µM
[16] = target: Serine/threonine-protein kinase Nek6 (Homo sapiens) (UniProt Q9HC98); conditions: at 0.1 µM
[17] = target: Serine/threonine-protein kinase Nek6 (Homo sapiens) (UniProt Q9HC98); conditions: at 1 µM
[18] = target: Serine/threonine-protein kinase Nek7 (Homo sapiens) (UniProt Q8TDX7); conditions: at 0.1 µM
[19] = target: Serine/threonine-protein kinase Nek7 (Homo sapiens) (UniProt Q8TDX7); conditions: at 1 µM
[20] = target: T7, Serine/threonine-protein kinase Nek9 (Homo sapiens) (UniProt Q8TD19); conditions: at 0.1 µM;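 further: reported value is the mean percent inhibition of NEK9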
T7 sequence (whole entry): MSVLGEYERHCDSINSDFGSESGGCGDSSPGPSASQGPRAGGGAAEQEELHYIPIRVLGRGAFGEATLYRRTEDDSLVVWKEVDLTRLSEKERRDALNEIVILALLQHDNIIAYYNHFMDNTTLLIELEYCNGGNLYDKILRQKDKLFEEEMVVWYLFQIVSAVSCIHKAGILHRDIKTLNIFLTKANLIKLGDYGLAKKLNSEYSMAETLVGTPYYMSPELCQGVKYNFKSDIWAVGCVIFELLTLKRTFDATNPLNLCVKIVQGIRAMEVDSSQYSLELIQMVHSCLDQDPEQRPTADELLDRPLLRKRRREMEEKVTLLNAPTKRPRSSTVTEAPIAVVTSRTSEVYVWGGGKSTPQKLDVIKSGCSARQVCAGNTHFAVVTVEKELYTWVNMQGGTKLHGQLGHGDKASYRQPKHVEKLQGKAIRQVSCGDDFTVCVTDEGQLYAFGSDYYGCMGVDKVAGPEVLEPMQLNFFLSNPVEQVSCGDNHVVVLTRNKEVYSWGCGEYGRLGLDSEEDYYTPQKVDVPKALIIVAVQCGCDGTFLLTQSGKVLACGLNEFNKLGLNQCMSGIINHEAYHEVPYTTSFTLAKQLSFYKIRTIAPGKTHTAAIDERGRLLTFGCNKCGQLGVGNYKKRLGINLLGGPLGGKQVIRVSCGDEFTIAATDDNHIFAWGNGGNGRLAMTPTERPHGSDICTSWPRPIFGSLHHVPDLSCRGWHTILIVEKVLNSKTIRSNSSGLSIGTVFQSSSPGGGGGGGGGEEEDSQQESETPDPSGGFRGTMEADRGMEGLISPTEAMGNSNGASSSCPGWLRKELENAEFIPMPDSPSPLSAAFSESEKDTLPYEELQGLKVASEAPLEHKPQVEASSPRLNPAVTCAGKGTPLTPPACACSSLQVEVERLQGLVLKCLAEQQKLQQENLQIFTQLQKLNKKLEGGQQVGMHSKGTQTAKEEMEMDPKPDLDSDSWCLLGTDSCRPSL

Serine/threonine-protein kinase Nek7 (Homo sapiens), sequence (Q8TDX7 whole entry, looked up): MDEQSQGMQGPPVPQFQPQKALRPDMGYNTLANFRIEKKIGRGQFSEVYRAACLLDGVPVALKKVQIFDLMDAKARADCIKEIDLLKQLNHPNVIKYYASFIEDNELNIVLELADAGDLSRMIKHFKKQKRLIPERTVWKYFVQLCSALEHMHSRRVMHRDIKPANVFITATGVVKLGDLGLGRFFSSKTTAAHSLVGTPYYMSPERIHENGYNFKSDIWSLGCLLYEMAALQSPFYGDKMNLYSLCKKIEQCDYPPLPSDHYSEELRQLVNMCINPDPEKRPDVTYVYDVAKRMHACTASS
Casein kinase II subunit alpha (Homo sapiens), sequence (P68400 whole entry, looked up): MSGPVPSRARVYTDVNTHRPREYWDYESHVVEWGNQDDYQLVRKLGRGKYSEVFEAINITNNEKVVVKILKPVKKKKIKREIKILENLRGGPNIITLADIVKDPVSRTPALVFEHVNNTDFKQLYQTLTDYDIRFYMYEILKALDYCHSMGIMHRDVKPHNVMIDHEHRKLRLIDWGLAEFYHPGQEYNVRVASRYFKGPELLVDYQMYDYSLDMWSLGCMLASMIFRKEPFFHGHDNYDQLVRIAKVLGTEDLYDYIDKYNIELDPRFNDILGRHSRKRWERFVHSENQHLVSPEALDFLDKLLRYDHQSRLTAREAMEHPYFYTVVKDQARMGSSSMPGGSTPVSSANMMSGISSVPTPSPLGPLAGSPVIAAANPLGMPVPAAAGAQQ
Serine/threonine-protein kinase Nek6 (Homo sapiens), sequence (Q9HC98 whole entry): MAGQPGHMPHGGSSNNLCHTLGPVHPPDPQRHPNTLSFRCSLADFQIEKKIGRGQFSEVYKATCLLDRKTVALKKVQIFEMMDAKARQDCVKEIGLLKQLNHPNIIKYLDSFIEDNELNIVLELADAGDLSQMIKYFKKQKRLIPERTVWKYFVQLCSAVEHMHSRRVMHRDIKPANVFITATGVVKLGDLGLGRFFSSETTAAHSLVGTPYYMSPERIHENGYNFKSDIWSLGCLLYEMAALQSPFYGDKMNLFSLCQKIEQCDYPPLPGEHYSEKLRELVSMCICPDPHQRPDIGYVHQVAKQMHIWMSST
Sphingosine kinase 1 (Homo sapiens), sequence (Q9NYA1 whole entry): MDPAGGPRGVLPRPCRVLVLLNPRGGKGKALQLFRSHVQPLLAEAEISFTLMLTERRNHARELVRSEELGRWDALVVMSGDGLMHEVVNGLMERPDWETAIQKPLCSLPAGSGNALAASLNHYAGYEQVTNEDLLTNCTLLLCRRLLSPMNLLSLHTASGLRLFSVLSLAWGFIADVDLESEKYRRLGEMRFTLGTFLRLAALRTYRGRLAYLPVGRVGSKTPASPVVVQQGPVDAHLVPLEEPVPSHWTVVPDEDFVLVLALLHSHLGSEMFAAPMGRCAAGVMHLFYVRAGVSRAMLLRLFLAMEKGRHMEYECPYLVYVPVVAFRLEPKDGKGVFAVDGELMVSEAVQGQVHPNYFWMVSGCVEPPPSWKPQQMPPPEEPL

Structure (SMILES) | inhibition [1] | inhibition [2] | inhibition [3] | inhibition [4] | inhibition [5] | inhibition [6] | inhibition [7] | inhibition [8] | inhibition [9] | inhibition [10] | inhibition [11] | inhibition [12] | inhibition [13] | inhibition [14] | inhibition [15] | inhibition [16] | inhibition [17] | inhibition [18] | inhibition [19] | inhibition [20]
CCN1CCC(CC(=O)Nc2n[nH]c3nc(-c4cccs4)c(Br)cc23)CC1 | 1.53% | -0.06% | -0.11% | 1.1% | 4.38% | 4.35% | 5.49% | -1.36% | -2.71% | -5.79% | -3.61% | -1.51% | 0.77% | -1.87% | -2.3% | -1.1% | -2.19% | 0.31% | -4.11% | 0.24%
NS(=O)(=O)c1cccc(-c2ccc3c(NC(=O)C4CC4)n[nH]c3c2)c1 | 2.86% | 0.74% | -0.18% | 0.11% | -0.44% | 11.4% | 5.2% | -0.49% | -1.55% | -4.07% | -3.2% | -0.9% | -0.76% | -1.41% | -0.18% | -1.88% | -0.37% | 1.22% | -2.64% | 4.44%
